Laboratory results: PubChem BioAssay (EPA / NIEHS)
The source holds several records for some structures; these can differ, active in one and inactive in another. Calls of active or inactive are those of the source. How the source made its calls: active means hit-call score of the fitted dose curve at least 0.9, where 1 is the maximum; inactive means score below 0.9.

How the values were obtained:
Settings in all cases: primary human HUVEC with PBMC; actives raise or lower the signal
[1] = BSK_LPS_PGE2: BioMAP Diversity Plus: LPS Assay for Prostaglandin E2 (PGE2) Biomarker Activity (AID 2283082);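 on AC50: secreted prostaglandin E2 measured by ELISA in LPS-stimulated co-culture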
How it was run: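 ELISA read-out of PGE2 from human umbilical vein endothelial cells co-cultured with peripheral blood mononuclear cells under LPS, 24 h post-dose. Gain or loss of signal scored relative to DMSO baseline.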

[2] = read-out: Tissue Factor, F3 (gene 2152); assay: BSK_LPS_TissueFactor: BioMAP Diversity Plus: LPS Assay for Tissue Factor Biomarker Activity (AID 2283084)
How it was run: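 In this co-culture system of umbilical vein endothelium with PBMC, stimulated with LPS, cell-surface CD142 is detected by ELISA at 24 h. Endpoint values derive from bidirectional fitting, DMSO serving as baseline.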

[3] = read-out: Vascular cell adhesion molecule 1 (VCAM1), VCAM1 (gene 7412); assay: BSK_LPS_VCAM1: BioMAP Diversity Plus: LPS Assay for Vascular cell adhesion molecule 1 (VCAM1) Biomarker Activity (AID 2283086)
How it was run: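 ELISA read-out of VCAM-1 at 24 h post-dosing in an LPS-driven HUVEC/PBMC primary human co-culture; gain or loss of signal fitted bidirectionally against DMSO baseline. Cytotoxicity tracked in parallel cultures by SRB total-protein staining.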

CD38, CD38 (gene 952) = assay: BSK_SAg_CD38: BioMAP Diversity Plus: SAg Assay for CD38 Biomarker Activity (AID 2283087)
How it was run: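 Measures CD38 on a human endothelial/PBMC co-culture driven by SEB and TSST-1, 24 h after compound exposure, using ELISA with fluorescence detection; DMSO defines baseline for bidirectional curve fitting.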

CD40, CD40 (gene 958) = assay: BSK_SAg_CD40: BioMAP Diversity Plus: SAg Assay for CD40 Biomarker Activity (AID 2283088)
How it was run: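 Fluorescence ELISA read-out of CD40 from umbilical vein endothelium plus peripheral blood mononuclear cells, sampled 24 h after dosing. Values come from bidirectional curve fitting with DMSO as baseline.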

CD69, CD69 (gene 969) = assay: BSK_SAg_CD69: BioMAP Diversity Plus: SAg Assay for CD69 Biomarker Activity (AID 2283089);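 on AC50: cell surface CD69 protein quantified by ELISA with fluorescence detection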
How it was run: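 ELISA, fluorescence read-out: CD69 on human umbilical vein endothelial cell + PBMC co-culture, 24 h post-dosing. Gain or loss of signal fitted bidirectionally against DMSO baseline.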

[4] = read-out: Monocyte Chemoattractant Protein-1 (MCP1), CCL2 (gene 6347); assay: BSK_SAg_MCP1: BioMAP Diversity Plus: SAg Assay for Monocyte Chemoattractant Protein-1 (MCP1) Biomarker Activity (AID 2283090)
How it was run: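 Values derive from bidirectional fitting of ELISA-measured MCP1 against DMSO controls. Readings were taken 24 h after dosing human vascular endothelial cells co-cultured with peripheral blood mononuclear cells under superantigen stimulation.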

[5] = read-out: E-selectin (Homo sapiens) (UniProt P16581); assay: BSK_SAg_Eselectin: BioMAP Diversity Plus: SAg Assay for Eselectin Biomarker Activity (AID 2283091)
How it was run: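 Primary human endothelial cells and peripheral blood mononuclear cells were co-cultured and exposed to chemical for 24 hours. E-selectin levels were then quantified by ELISA, with bidirectional curve fitting normalised to DMSO controls.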

[6] = read-out: Macrophage colony-stimulating factor (MCSF), CSF1 (gene 1435); assay: BSK_LPS_MCSF: BioMAP Diversity Plus: LPS Assay for Macrophage colony-stimulating factor (MCSF) Biomarker Activity (AID 2283083)
How it was run: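 Compound is added to a human vascular primary co-culture of umbilical vein endothelium and blood mononuclear cells. After 24 h, M-CSF is quantified by ELISA. Signal changes are fitted in both directions against DMSO.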

[7] = read-out: Tumor necrosis factor (Homo sapiens) (UniProt P01375); assay: BSK_LPS_TNFa: BioMAP Diversity Plus: LPS Assay for Tumour Necrosis Factor alpha (TNFa) Biomarker Activity (AID 2283085);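 on AC50: TNFa protein level quantified by ELISA in the co-culture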
How it was run: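 HUVEC/PBMC co-culture, LPS-stimulated; 24 h post-dose; TNFa by ELISA; gain or loss of signal fitted bidirectionally vs DMSO baseline.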

Measured: AC50

Chain of E-selectin (Homo sapiens) (P16581 whole entry, looked up): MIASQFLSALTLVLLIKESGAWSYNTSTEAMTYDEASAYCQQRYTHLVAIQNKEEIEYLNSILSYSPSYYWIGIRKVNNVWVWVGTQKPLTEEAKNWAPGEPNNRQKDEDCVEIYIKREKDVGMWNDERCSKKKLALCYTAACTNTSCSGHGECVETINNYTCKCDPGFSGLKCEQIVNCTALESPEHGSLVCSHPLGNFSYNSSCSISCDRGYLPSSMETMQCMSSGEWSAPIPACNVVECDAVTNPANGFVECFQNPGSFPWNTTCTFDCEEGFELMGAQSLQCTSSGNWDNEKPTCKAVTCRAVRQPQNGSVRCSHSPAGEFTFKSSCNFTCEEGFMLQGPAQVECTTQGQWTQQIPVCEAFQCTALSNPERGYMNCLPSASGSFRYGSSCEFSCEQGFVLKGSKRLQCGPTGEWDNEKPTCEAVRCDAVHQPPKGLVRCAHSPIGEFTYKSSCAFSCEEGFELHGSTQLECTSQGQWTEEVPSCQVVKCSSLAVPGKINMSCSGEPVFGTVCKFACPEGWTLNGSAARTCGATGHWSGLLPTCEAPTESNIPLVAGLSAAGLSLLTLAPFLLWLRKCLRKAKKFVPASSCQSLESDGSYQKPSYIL
Chain of Tumor necrosis factor (Homo sapiens) (P01375 whole entry, looked up): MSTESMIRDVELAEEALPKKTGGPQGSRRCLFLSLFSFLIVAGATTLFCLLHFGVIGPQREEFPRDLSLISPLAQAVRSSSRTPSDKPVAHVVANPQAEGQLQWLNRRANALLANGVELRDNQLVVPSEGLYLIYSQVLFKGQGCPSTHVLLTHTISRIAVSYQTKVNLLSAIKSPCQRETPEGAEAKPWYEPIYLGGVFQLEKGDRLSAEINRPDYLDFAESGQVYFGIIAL

CC[C@H](C)[C@@H](C(=O)O)n1sc2ccccc2c1=O
active: [1] 32.2 µM | [3] 26.5 µM
not listed: [6] | [7]
inactive: all other assays above

CN(C)C=O
not listed: [1]
inactive: all other assays above

COC(=O)CCCCC(=O)OC
not listed: [7]
inactive: all other assays above

NC(=O)N1C(=O)C(C(=O)c2cc(Cl)cs2)c2cc(F)c(Cl)cc21 (configuration not stated)
inactive: [3]
active: [1] 0.345 µM | [2] 11.1 µM | CD38, CD38 (gene 952) 24.9 µM | CD40, CD40 (gene 958) 16.4 µM | CD69, CD69 (gene 969) 20 µM | [4] 5.4 µM | [5] 8.61 µM

COCC(C)O (configuration not stated)
not listed: [7]
inactive: all other assays above

CCc1nn(C2CCCCC2)c2cc(C3(C#N)CCC(C(=O)O)CC3)ccc12 (configuration not stated)
inactive: [1] | [2]
active: [3] 2.43 µM | CD38, CD38 (gene 952) 20 µM | CD40, CD40 (gene 958) 10.6 µM | CD69, CD69 (gene 969) 5.47 µM | [4] 4.61 µM | [5] 1.78 µM

Oc1cccc(O)c1
not listed: [6] | [7]
inactive: all other assays above

CCC(=C(c1ccc(O)cc1)c1ccc(OCCN(C)C)cc1)c1ccccc1
active: [1] 19.8 µM | [6] 7.5 µM | [2] 13 µM | [3] 12.6 µM | CD38, CD38 (gene 952) 8.38 µM | CD40, CD40 (gene 958) 11.1 µM | CD69, CD69 (gene 969) 9.48 µM | [4] 11.1 µM | [5] 18.7 µM

CC(C)(C)c1cc(C(C)(C)C)c(O)c(C(C)(C)C)c1
active: [2] 20 µM
not listed: [6] | [7]
inactive: all other assays above

CC(C)(C)c1ccc(O)c(C(C)(C)C)c1
active: [1] 16.9 µM | [6] 13.4 µM | [2] 20 µM | [3] 19.4 µM | CD38, CD38 (gene 952) 14.5 µM | CD40, CD40 (gene 958) 20 µM | CD69, CD69 (gene 969) 24.8 µM | [4] 23.6 µM | [5] 11.9 µM

Oc1cc2ccccc2c2ccccc12
active: [1] 3.34 µM | [6] 7.85 µM | [2] 9.95 µM | [7] 11.6 µM | [3] 9.03 µM | CD38, CD38 (gene 952) 10 µM | CD40, CD40 (gene 958) 9.94 µM | CD69, CD69 (gene 969) 8.99 µM | [4] 7.84 µM | [5] 8.61 µM

c1ccc2cc3c(ccc4ccccc43)cc2c1
active: [2] 0.587 µM
not listed: [1]
inactive: all other assays above

CC(C)(C)c1cccc(C(C)(C)C)c1O
not listed: [6]
inactive: all other assays above

CCCOC(=O)c1ccc(O)cc1
not listed: [1]
inactive: all other assays above

CC(O)CO (configuration not stated)
not listed: [6]
inactive: all other assays above

CC(C)(C)CC(C)(C)c1ccc(O)c(-n2nc3ccccc3n2)c1
not listed: [1]
inactive: all other assays above

CCc1ccc(CCOc2ccc(CC3SC(=O)NC3=O)cc2)nc1 (configuration not stated)
not listed: [7]
inactive: all other assays above

C=C(C)C(=O)OCCC(F)(F)C(F)(F)C(F)(F)C(F)(F)C(F)(F)C(F)(F)F
not listed: [6]
inactive: all other assays above

Cc1oc(-c2ccccc2)nc1CCOc1ccc(C[C@H](Nc2ccccc2C(=O)c2ccccc2)C(=O)O)cc1
active: [6] 30.6 µM | [2] 31.6 µM | [7] 30.4 µM | [3] 33.1 µM | CD38, CD38 (gene 952) 28.6 µM | CD40, CD40 (gene 958) 30 µM | CD69, CD69 (gene 969) 14.4 µM | [4] 24.1 µM | [5] 31.5 µM

c1ccc2c(c1)Cc1ccccc1-2
not listed: [6] | [7]
inactive: all other assays above

CC(=O)NC1(c2cccc(F)c2)CCN(CC[C@@]2(c3ccc(Cl)c(Cl)c3)CN(c3ccccc3)C(=O)CO2)CC1
active: [3] 16.6 µM | CD38, CD38 (gene 952) 26.7 µM | CD40, CD40 (gene 958) 30.5 µM | CD69, CD69 (gene 969) 25.2 µM | [4] 27.5 µM
inactive: all other assays above

CCCCC(CC)COC(=O)CCCCC(=O)OCc1ccccc1 (configuration not stated)
not listed: [6] | [7]
inactive: all other assays above

COCC(C)OCC(C)O (configuration not stated)
inactive: all assays above

CC(=O)CC(C)(C)O
not listed: [6] | [7]
inactive: all other assays above

CCCCCCCCCCCCCCCS(=O)(=O)Oc1ccccc1
not listed: [6] | [7]
inactive: all other assays above

CC#C[C@]1(O)CC[C@H]2[C@@H]3CCC4=CC(=O)CCC4=C3[C@@H](c3ccc(N(C)C)cc3)C[C@@]21C
active: [6] 12.1 µM | CD38, CD38 (gene 952) 36.6 µM | CD40, CD40 (gene 958) 31.2 µM | CD69, CD69 (gene 969) 31.9 µM | [4] 31.7 µM | [5] 33.4 µM
inactive: [1] | [2]

OCCC(F)(F)C(F)(F)C(F)(F)C(F)(F)C(F)(F)C(F)(F)F
active: [6] 46.8 µM | [3] 48.9 µM | CD38, CD38 (gene 952) 50.4 µM | CD40, CD40 (gene 958) 56.3 µM | CD69, CD69 (gene 969) 51.3 µM | [5] 54.9 µM
inactive: [1] | [6] | [2] | [3] | CD38, CD38 (gene 952) | CD40, CD40 (gene 958) | CD69, CD69 (gene 969) | [4] | [5]

CCCCCCCCOC(=O)CCCCCCCCC(=O)OCCCCCCCC
not listed: [6] | [7]
inactive: all other assays above

OC1CCC(C2CCCCC2)CC1 (configuration not stated)
not listed: [6] | [7]
inactive: all other assays above

CCCCCCCCCCCCN1CCCC1=O
active: [6] 32.6 µM | [3] 34.1 µM | CD38, CD38 (gene 952) 31.3 µM | CD40, CD40 (gene 958) 30.9 µM | CD69, CD69 (gene 969) 29.9 µM | [4] 29.6 µM | [5] 30.3 µM
inactive: [2] | [7]
